# Measurements taken from PubChem BioAssay (Tox21).
# Inconclusive results are not listed. Calls of active or inactive are those of the source. The call rests on the fitted dose curve; in most records, active means well fitted activation curve with a large enough effect in the signal ratio in the repeat runs (not every such curve was filed as active); inconclusive means weak or mixed curves, or effect the other way; inactive means no such curve, though single readings can be large or run the other way; the % refers to the signal ratio.
# Target: Peroxisome proliferator-activated receptor gamma (Homo sapiens) (UniProt P37231)
# Sequence (P37231 whole entry, looked up): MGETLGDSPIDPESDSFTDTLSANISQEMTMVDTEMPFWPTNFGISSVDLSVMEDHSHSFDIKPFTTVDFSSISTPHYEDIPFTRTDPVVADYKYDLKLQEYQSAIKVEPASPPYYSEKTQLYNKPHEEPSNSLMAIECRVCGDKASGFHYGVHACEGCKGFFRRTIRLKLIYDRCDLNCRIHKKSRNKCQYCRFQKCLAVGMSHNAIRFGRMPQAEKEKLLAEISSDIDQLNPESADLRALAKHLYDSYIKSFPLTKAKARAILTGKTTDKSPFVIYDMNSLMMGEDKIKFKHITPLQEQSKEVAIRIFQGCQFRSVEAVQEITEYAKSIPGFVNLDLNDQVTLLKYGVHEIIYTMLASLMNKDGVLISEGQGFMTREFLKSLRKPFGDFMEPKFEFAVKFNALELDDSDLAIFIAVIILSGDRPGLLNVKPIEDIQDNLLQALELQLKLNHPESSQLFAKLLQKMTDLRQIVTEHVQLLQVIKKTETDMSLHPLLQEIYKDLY
# Assay: qHTS assay to identify small molecule agonists of the peroxisome proliferator-activated receptor gamma (PPARg) signaling pathway (AID 743094)
# Details: HEK293H PPARg-UAS-bla, beta-lactamase FRET ratio, 17 h; series mostly up to 57 µM
# Source text: U.S. Tox21 Program National Center for Advancing Translational Sciences [NCATS] NIH Chemical Genomics Center [NCGC] U.S. Environmental Protection Agency [EPA] National Institutes of Environmental Health Sciences [NIEHS] National Toxicology Program [NTP] U.S. Food and Drug Administration [FDA] Tox21 Assay Overview: The peroxisome proliferator-activated receptors (PPARs) are lipid-activated transcription factors of the nuclear receptor superfamily with three distinct subtypes namely PPAR alpha, PPAR delta (also called PPAR beta) and PPAR gamma (PPARg). All these subtypes heterodimerize with Retinoid X receptor (RXR) and these heterodimers regulate transcription of various genes. PPAR-gamma receptor (glitazone receptor) is involved in the regulation of glucose and lipid metabolism. To identify the compounds that activate PPAR-gamma signaling, GeneBLAzer PPAR gamma UAS-bla HEK293H cell line (Invitrogen, Carlsbad, CA, USA) containing a beta-lactamase reporter gene under control of the control of an upstream activator sequence (UAS) stably integrated into HEK293H cells was used to screen Tox21 compound library.
# Tox21 Assay Protocol Summary: PPARg-bla cells were dispensed at 3000 cells/6uL/well in 1536-well black wall/clear bottom plates using a Multidrop Combi (Thermo Fisher Scientific, Waltham, MA) dispenser. After the assay plates were incubated at 37C and 5% CO2 for 5 h, 23 nL of compounds dissolved in DMSO, positive controls or DMSO only was transferred to the assay plate by a Pintool station (Kalypsys, San Diego, CA). The assay plates were incubated at 37C for 17 h. After 1 uL of LiveBLAzerTM B/G FRET substrate was added using a Bioraptr Flying Reagent Dispenser (FRD) workstation (Beckman Coulter, Indianapolis, IN, USA), the plates were incubated at room temperature for 1 h, and fluorescence intensity was measured by an Envision plate reader (PerkinElmer, Shelton, CT).
row,SMILES,outcome
1,CC(=O)OCC(C)C,inactive
2,O=[N+]([O-])C1(Br)COCOC1,inactive
3,CN(C)CC/C=C1\c2ccccc2Sc2ccc(Cl)cc21,inactive
4,CCCCCCC(CO)CCCC (stereo not given),inactive
5,CC1C(C)(C)C2=C(C(=O)CCC2)C1(C)C (stereo not given),inactive
6,Cc1ccc(Cl)cc1N,inactive
7,CCCCCCCC(=O)OCCCCCC,inactive
8,CC(C)(C)S,inactive
9,CC(=O)OCC(=O)[C@@]1(OC(C)=O)[C@@H](C)C[C@H]2[C@@H]3C[C@H](F)C4=CC(=O)C=C[C@]4(C)[C@@]3(F)[C@@H](O)C[C@@]21C,inactive
10,CC1=CC[C@@]23C[C@@H]1C(C)(C)[C@@H]2CC[C@H]3C,inactive
11,O=C1OC[C@H](Cc2cccc(O)c2)[C@H]1Cc1cccc(O)c1,inactive
12,c1ccc(CCCc2ccncc2)cc1,inactive
13,N[C@@H](Cc1cc(I)c(O)c(I)c1)C(=O)O,inactive
14,COc1ccc(C(=O)NCc2ccc(OCCN(C)C)cc2)cc1OC,inactive
15,COC1CCC=CO1 (stereo not given),inactive
16,COc1ccc(C)cc1,inactive
17,ClC1=C(Cl)C1(Cl)Cl,inactive
18,CCC(Cl)CC(Cl)C(Cl)C(Cl)C(Cl)C(C)Cl (stereo not given),inactive
19,O=NN(CCCl)C(=O)NCCCl,inactive
20,CSSc1ccoc1C,inactive

row,SMILES,outcome
1,CCN(CC)c1cccc(O)c1,inactive
2,O=C(NC(Cc1cc(=O)[nH]c2ccccc12)C(=O)O)c1ccc(Cl)cc1 (stereo not given),inactive
3,CC(C)C1CCC(C(=O)N[C@H](Cc2ccccc2)C(=O)O)CC1 (stereo not given in full),inactive
4,O=C(O)/C=C/c1ccc(O)c(O)c1,inactive
5,CC(C)N(C)C,inactive
6,CC(=O)c1ccc[nH]1,inactive
7,O=c1[nH]c2cc(C(F)(F)F)c(N3CCOCC3)cc2n(CP(=O)(O)O)c1=O,inactive
8,CC(C)COC(=O)COc1cc(Cl)c(Cl)cc1Cl,inactive
9,O=c1[nH][nH]c(=O)c2cc([N+](=O)[O-])ccc12,inactive
10,O=C(O)CNC(=O)c1ccccc1I,inactive
11,COc1cc(OC)c2ccc(=O)oc2c1,inactive
12,CC(C)c1ccc(C#N)cc1,inactive
13,O=S(=O)(Cl)c1c(Cl)cccc1Cl,inactive
14,Nc1ccc(S(=O)(=O)NCc2ccccc2)cc1,inactive
15,O=C(C(=O)c1ccco1)c1ccco1,inactive
16,CC(C)(C)C1(CCc2ccc(Cl)cc2)CO1 (stereo not given),inactive
17,CNc1c2c(nn1C)CCCC2,inactive
18,Cc1cc(CCC(=O)OCCOCCOCCOC(=O)CCc2cc(C)c(O)c(C(C)(C)C)c2)cc(C(C)(C)C)c1O,inactive
19,CC1CCCC(=O)C1=O (stereo not given),inactive
20,O=C1NC(=O)c2cccc3cccc1c23,inactive
